Bioassay records as filed in PubChem BioAssay.
Rows were chosen to be rich in hits. Some 4.1% of all compounds tested hit in one or more screens of this group.
NALP1 yeast inh: NALP1 inflammasome inhibitors in reconstituted yeast, colorimetric, S. cerevisiae, triplicate retest | 280,000 tested, 0.61% active | inhibition, % at 10 µM | S. cerevisiae NALP1/ASC/caspase-1 growth, X-gal OD620, 72 h | AID 2071, 2009; in the data active means inhibition mostly above about 24%, no sharp cut-off; inactive means mostly below about 32%
tim10-1 inh: growth inhibitors of tim10-1 mutant yeast, primary screen, luminescence, uHTS; S. cerevisiae tim10-1 ts strain growth, BacTiter-Glo, 24 h; inhibition, % at 20 µM; 330,000 tested, 2.2% active;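 active means inhibition of at least 40%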;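 further: mutant grown at 25 °C; 0% = DMSO wells with yeast and 100% = wells holding no yeast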
NLRP3 yeast inh: NALP3 inflammasome inhibitors in reconstituted yeast, primary screen, luminescence, uHTS; Yeast reconstituted NLRP3/ASC/caspase-1, beta-gal luminescence, 24 h; inhibition, % at 10 µM; 330,000 tested, 0.39% active; AID 2825, 2010;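 active means inhibition of 50% or more; inactive means inhibition below 50%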;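 further: plate controls were induced DMSO wells for no effect and uninduced yeast grown without galactose for full effect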
TIM10 inh: growth inhibitors of isogenic TIM10 control yeast, primary screen, counter-screen for tim10-1 yeast inhibitor project, luminescence, uHTS | S. cerevisiae TIM10 strain growth, BacTiter-Glo luminescence, 24 h | inhibition, % at 10 µM | 330,000 tested, 1.4% active | AID 463195, 2010;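 active means inhibition of 40% or more at the single tested concentration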;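 further: wild-type TIM10 isogenic control strain grown at permissive 25 °C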
PfHsp90 yeast 2: growth inhibition of PfHsp90-expressing yeast, primary screen, antimalarial PfHsp90 inhibitor project, S. cerevisiae, BacTiter-Glo luminescence, single point, set 2. inhibition, % at 9.4 µM. BacTiter-Glo ATP, 48 h; yeast lacking PDR1 and PDR3 efflux regulators. 310,000 tested, 0.32% active;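 active means every replicate shows inhibition above about 80%, whatever the replicate mean, limit read from the data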;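 further: 0% = DMSO neutral controls and 100% = 20 µM radicicol positive controls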
tim23-1 inh: growth inhibitors of tim23-1 mutant yeast, primary screen, luminescence, uHTS | S. cerevisiae tim23-1 growth, BacTiter-Glo luminescence, 24 h | inhibition, % at 20 µM | 330,000 tested, 1.3% active;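 active means growth inhibition of the mutant yeast at or above 50%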;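 further: temperature-sensitive mutant grown at 25 °C; plate controls were DMSO-treated mutant yeast for no effect and medium wells lacking yeast for full effect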
tim23-1 confirm: tim23-1 mutant yeast growth inhibitors, confirmation, luminescence, single concentration. shares compounds with tim23-1 inh. 4,400 tested, 83% active. S. cerevisiae tim23-1 growth, BacTiter-Glo luminescence, 24 h. inhibition, % at 20 µM;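 active means inhibition above about 39% in either of two replicate wells at 20 µM, limit read from the data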;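 further: temperature-sensitive tim23-1 mutant grown at 25 °C; 0% = DMSO wells with yeast and 100% = medium wells without yeast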
* marks the source's active call; other numbers are inactive results; x = no result shown.

SMILES	NALP1 yeast inh	tim10-1 inh	NLRP3 yeast inh	TIM10 inh	PfHsp90 yeast 2	tim23-1 inh	tim23-1 confirm
O=S(=O)(NCC1CCCO1)c1ccc(Br)s1 (stereo not given)	30.3	6.7	20.3	10.7	-9.5	-5.5	x
COc1ccc2c(c1)C(c1ccc([N+](=O)[O-])cc1)=NNC(c1ccco1)=N2	7.9	38.8	33.0	33.0	7.5	52.6*	37.0*
C=CCn1c(N)c(C(=O)Nc2ccc(C)c(C)c2)c2nc3ccccc3nc21	-1.8	16.3	-7.3	15.2	-0.6	-30.2	x
C#CCOCCOCCOCCNc1nc(N2CCN(C(=O)CCCCCCCCCCNC(=O)[C@@H](CCC(=O)O)n3cc(CCCCCN)nn3)CC2)nc(N2CCN(C(=O)CCCCCCCCCCNC(=O)[C@H](CCCCN)n3cc(C[C@@H](C)CC)nn3)CC2)n1	x	39.5	18.3	17.4	-26.1	47.0	x
Cc1nc(-c2ccc(NC(=O)c3ccc(Br)o3)cc2)cs1	28.2	5.1	37.5	9.0	23.6	61.5*	56.1*
CCOC(=O)c1cn(-c2ccccc2)nc1-c1ccncc1	-3.2	38.1	-1.5	34.9	-57.3	51.3*	46.5*
Cc1ccc(-c2cc(-c3ccccc3)nc(N(C)N)n2)cc1	14.1	35.3	20.1	31.9	23.8	56.0*	53.2*
CC(C)Cn1c(-c2csc3ccccc23)n[nH]c1=S	-31.0	38.1	22.2	34.6	-6.0	35.0	x
Nc1nc(-c2ccccc2)nc(-c2ccccc2O)n1	x	30.9	-16.0	9.5	-4.8	19.3	x
CCN(CC)CCn1c2ccccc2c2nc3ccccc3nc21	22.8	8.5	42.7	6.2	-2.8	15.6	x
CC(C)CC(=O)N(c1nnc(-c2cccnc2)s1)C1CCCC1	-3.7	-39.1	29.1	-15.5	7.3	3.3	x
O=C(CS(=O)(=O)c1ccccc1)Nc1nc(-c2ccc(F)cc2)cs1	-0.3	26.6	-23.7	38.8	-20.2	57.3*	48.9*
c1coc(CNc2c3c(nc4ncnn24)CCCC3)c1	-1.7	17.1	0.8	3.4	-13.2	10.0	x
CCOC(=O)c1ccccc1NC(=O)COC(=O)c1ccc(OCC(=O)N2CCOCC2)c(OCC)c1	x	x	x	x	3.7	x	x
CCOC(=O)c1sc(Nc2cccc(Cl)c2)nc1C	12.1	30.0	22.4	4.8	0.5	33.8	x
Nc1c(C(=O)N/N=C/c2ccc([N+](=O)[O-])cc2)cnn1-c1ccccc1	x	-17.8	16.0	2.8	-9.2	-2.7	x
O=C1CC(c2cccc(Br)c2)c2cc3c(cc2N1)CCC3 (stereo not given)	19.6	37.5	15.6	8.2	-74.6	57.9*	51.9*
FC(F)(F)c1cccc(Sc2nc(-c3ccccc3)nnc2C(F)(F)F)c1	22.2	39.5	3.1	15.2	4.0	21.8	x
O=Cc1ccccc1OCCOc1ccccc1C=O	21.7	14.8	11.0	39.0	-19.1	85.0*	77.8*
CC(C)(C)c1ccc(C(=O)CC(=O)c2cc(Cl)ccc2O)cc1	-8.9	36.0	14.3	20.4	20.3	20.7	x
Cc1ccc(CNS(=O)(=O)c2cc3c(cc2C)NC(=O)CO3)cc1	-42.3	22.6	7.6	-0.3	-0.1	1.5	x
Cn1c(SC/C=C/c2ccccc2)nnc1-c1cccs1	18.0	6.0	35.9	-3.5	2.9	56.7*	45.2*
O=C(Nc1cccc(F)c1)N1CC=C(c2ccc(Cl)cc2)CC1	39.0*	37.1	17.0	37.4	10.2	59.1*	72.1*
Cc1cccc(OCc2nc(C#N)c(N3CC(C)CC(C)C3)o2)c1 (stereo not given)	39.2	26.9	6.6	0.2	38.1	17.5	x
O=S(=O)(Cc1ccc(Cl)cc1)Nc1ccc2c(c1)OCO2	38.0	35.5	34.1	38.4	10.1	59.2*	48.6*
SMILES	NALP1 yeast inh	tim10-1 inh	NLRP3 yeast inh	TIM10 inh	PfHsp90 yeast 2	tim23-1 inh	tim23-1 confirm
Cc1ccc2nc(Nc3ccc(F)cc3)c3nncn3c2c1	7.4	1.4	21.0	28.5	-13.4	36.7	x
CC(C)c1nc(SCc2ccccn2)c2c(=O)n(C)c(=O)n(C)c2n1	x	15.0	25.9	8.4	-13.9	50.3*	48.5*
O=S(=O)(c1ccc(Br)s1)N1CCN(c2ccccn2)CC1	-6.7	37.6	25.3	30.0	13.6	56.6*	36.4
CCc1ccc(NC(=S)/N=C(\N)Nc2nc(C)c3cc(CC)ccc3n2)cc1	0.1	27.8	15.0	13.8	2.2	8.2	x
O=C(CCS(=O)(=O)Cc1ccccc1)Nc1ncc([N+](=O)[O-])s1	-7.7	4.0	-10.5	14.1	14.1	3.7	x
CCc1nc(SCc2ccccn2)c2c(=O)n(C)c(=O)n(C)c2n1	-8.5	21.9	14.9	-9.2	-42.8	55.5*	49.9*
COc1ccc(CN2CCN(Cc3c[nH]c4ccccc34)CC2CCO)c(F)c1 (stereo not given)	14.8	-10.2	0.1	3.3	-24.1	1.7	x
CC(=O)NC(c1ccccc1)c1cc(Cl)c2cccnc2c1O (stereo not given)	0.7	14.8	35.5	3.6	106.5*	55.5*	67.0*
CCOC(=O)N1CCN(C(=O)C2CCC(=O)N(CCCc3ccccc3)C2)CC1 (stereo not given)	3.0	7.0	6.9	-3.7	-1.8	12.7	x
CC1CCCCN1C(=O)c1cc(-c2ccc3c(c2)OCO3)on1 (stereo not given)	29.0	-8.9	28.7	-4.4	-0.2	92.0*	27.8
Cc1nonc1NC(=O)CSc1nnc(N)s1	15.2	-6.7	7.8	-0.3	12.2	1.7	x
COc1ccc(CN(CC(O)COCc2ccccc2)S(=O)(=O)c2ccccc2Br)cc1OC (stereo not given)	x	25.1	x	3.7	-5.5	50.0*	36.0*
COc1ccc(N2C(=O)CC(C)(C)CC2=O)cc1OC	5.3	2.7	1.6	4.2	1.5	-1.8	x
CCCCN(C(=O)c1ccc2c(c1)OCCO2)c1c(N)n(CC(C)C)c(=O)[nH]c1=O	x	12.0	4.6	6.0	x	57.6*	58.0*
O=C(NCc1ccc2c(c1)OCO2)Nc1cccc(Cl)c1	-7.7	2.2	20.3	28.0	-6.9	53.2*	64.1*
COc1ccccc1/C=C/C(=O)NC(=S)NC(C)C	19.0	-3.4	20.9	10.6	5.6	59.0*	41.1*
NC(=O)C1CCN(C(=O)c2ccc3c(=O)n(Cc4ccco4)c(SCC(=O)c4ccccc4)nc3c2)CC1	7.2	22.1	-7.8	3.2	8.7	57.6*	18.0
O=C1CC(c2ccc(O)c(O)c2)Oc2cc(O)cc(O)c21 (stereo not given)	-10.4	0.0	4.4	-1.6	1.1	1.2	x
CC(=O)c1cc(Cl)ccc1OCC(=O)Nc1cccc(S(=O)(=O)N2CCCC2)c1	x	6.4	-8.9	3.3	-1.2	-9.1	x
O=C(CSc1nc2ccc(Nc3nc(N4CCOCC4)nc(N4CCOCC4)n3)cc2s1)Nc1ccccc1F	14.9	-1.6	16.3	-9.3	-22.4	3.1	x
